# Test results from PubChem BioAssay.
# Results filed as inconclusive are left out. The source made the active and inactive calls.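 How the source made its calls, unless noted: active means normalized viability below 100% at a tested concentration; inactive means the rest.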
# Tests used:
# [1] = drug combination growth inhibition, ovarian cancer – cell-based, oncology-focused library, rucaparib conditional, profiling panel (AID 1508598); conditions: patient-derived ovarian cancer cells, CellTiter-Glo viability, 144 h, stronger effect = lower value
# [2] = viability loss in pontine glioma line – cell-based, SU-DIPG-XIII, MIPE4.0, CellTiter-Glo, qHTS, dose response (AID 1347061; cut-off not given, nearly all actives have AC50 up to about 37 µM;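 further: cells exposed to compound for 48 hours before readout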); conditions: CellTiter-Glo ATP luminescence
# [3] = viability loss in pontine glioma line – cell-based, JHH-DIPG-1, MIPE4.0, CellTiter-Glo, qHTS, dose response (AID 1347062; cut-off not given, nearly all actives have AC50 up to about 27 µM;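 on AC50: cells exposed to compound for two days before readout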); conditions: JHH-DIPG-1 viability, CellTiter-Glo ATP luminescence
# [4] = growth inhibition of DIPG cells – cell-based, MIPE4.0 library, CellTiter-Glo luminescence, qHTS (AID 1347066; cut-off not given, nearly all actives have AC50 up to about 30 µM;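 further: cells exposed to compound for 48 hours before readout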); conditions: SU-DIPG-VI viability, CellTiter-Glo ATP luminescence
# [5] = JHH-DIPG-1 glioma cell viability, MIPE5.0 library, CellTiter-Glo luminescence, qHTS (AID 1347067; cut-off not given, nearly all actives have AC50 up to about 26 µM;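 further: cells exposed to compound for 48 hours before readout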); conditions: JHH-DIPG-1 glioma viability, CellTiter-Glo ATP luminescence
# [6] = growth inhibition of DIPG cells – cell-based, MIPE5.0 library, qHTS (AID 1347068; cut-off not given, nearly all actives have IC50 up to about 30 µM;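 on IC50: cells exposed to compound for 48 hours before viability readout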); conditions: SU-DIPG-XXV viability
# [7] = compounds altering HSF1 focus formation in cells – imaging, Selleck Cancer Library (AID 1347162; in the data active means plate-normalised HSF1 focus index below about 0.46); conditions: human cells, HSF1 nuclear foci imaging, at 10 µM; SSMD: measured here: HSF1 foci SSMD mean; cell count: measured here: cell number; plate-normalised HSF1 focus index: stronger effect = lower value
# [8] = viability loss in pontine glioma line – cell-based, SU-DIPG-XXV, MIPE5.0, CellTiter-Glo, qHTS, dose response (AID 1347065; cut-off not given, nearly all actives have AC50 up to about 26 µM;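 further: cells exposed to compound for 48 hours before ATP readout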); conditions: CellTiter-Glo ATP luminescence
# [9] = viability loss with induced miR-34 in A549 – imaging, A549 dox-inducible miR-34, nuclei and caspase counts, primary screen (AID 1347080;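 active means compounds whose cell count with miR-34 switched on is under 0.7 times the count with it off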); conditions: A549 miR-34 inducible, Hoechst nuclei count, 48 h
# [10] = MELAS cybrid and Rieske KO viability enhancers – cell-based, MELAS cybrids, Rieske KO mouse fibroblasts, CellTiter-Glo, primary screen (AID 1508586;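 active means mean z-score across replicates of 1.96 or higher in either the MELAS or the Rieske mutant cell line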;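 further: z relative to plate mean and SD of compound and empty wells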); conditions: low glucose
# [11] = viability loss in pontine glioma line – cell-based, SU-DIPG-XIII, MIPE5.0, CellTiter-Glo, qHTS, dose response (AID 1347064; cut-off not given, nearly all actives have AC50 up to about 23 µM); conditions: CellTiter-Glo ATP luminescence
# [12] = at 0.0195 µM, OCI-P5x cells, without rucaparib
# [13] = at 0.0781 µM, OCI-C5x cells, with rucaparib 10 µM, 100% = cells with rucaparib alone
# [14] = at 0.0781 µM, OCI-C5x cells, without rucaparib
# [15] = at 0.0781 µM, OCI-P5x cells, with rucaparib 20 µM, 100% = cells with rucaparib alone
# [16] = at 0.0781 µM, OCI-P5x cells, without rucaparib
# [17] = at 0.313 µM, OCI-C5x cells, with rucaparib 10 µM, 100% = cells with rucaparib alone
# [18] = at 0.313 µM, OCI-C5x cells, without rucaparib
# [19] = at 0.313 µM, OCI-P5x cells, with rucaparib 20 µM, 100% = cells with rucaparib alone
# [20] = at 0.313 µM, OCI-P5x cells, without rucaparib
# [21] = at 1.25 µM, OCI-C5x cells, with rucaparib 10 µM, 100% = cells with rucaparib alone
# [22] = at 1.25 µM, OCI-C5x cells, without rucaparib
# [23] = at 1.25 µM, OCI-P5x cells, with rucaparib 20 µM, 100% = cells with rucaparib alone
# [24] = at 1.25 µM, OCI-P5x cells, without rucaparib
# [25] = at 5 µM, OCI-C5x cells, with rucaparib 10 µM, 100% = cells with rucaparib alone
# [26] = at 5 µM, OCI-C5x cells, without rucaparib
# [27] = at 5 µM, OCI-P5x cells, with rucaparib 20 µM, 100% = cells with rucaparib alone
# [28] = at 5 µM, OCI-P5x cells, without rucaparib
# [29] = stronger effect = lower value, cell number ratio, induced over uninduced
# [30] = measured here: relative caspase fold change +Dox/-Dox
# [31] = measured here: total cells with miR-34 induction, stronger effect = lower value
# [32] = measured here: total cells without miR-34 induction
# [33] = MELAS cybrid survival, CellTiter-Glo 48 h, stronger effect = higher value
# [34] = Rieske KO mouse fibroblast survival, CellTiter-Glo 72 h
smiles,measurement,setting,value
COc1cc(OC2CCN(C)CC2)ccc1Nc1ncc2c(n1)n(C1CCCC1)c(=O)n2C,viability,[1]; [12],94% (active)
same,viability,[1]; [13],96.6% (active)
same,viability,[1]; [14],120% (inactive)
same,viability,[1]; [15],118% (inactive)
same,viability,[1]; [16],110% (inactive)
same,viability,[1]; [17],101% (inactive)
same,viability,[1]; [18],124% (inactive)
same,viability,[1]; [19],122% (inactive)
same,viability,[1]; [20],111% (inactive)
same,viability,[1]; [21],48.8% (active)
same,viability,[1]; [22],115% (inactive)
same,viability,[1]; [23],106% (inactive)
same,viability,[1]; [24],64.7% (active)
same,viability,[1]; [25],46.3% (active)
same,viability,[1]; [26],115% (inactive)
same,viability,[1]; [27],76.9% (active)
same,viability,[1]; [28],28.1% (active)
CCCCn1c(=O)n(Cc2ccccc2F)c(=O)c2[nH]c(Cc3ccc(NC(C)=O)cc3)nc21,outcome,[2],inactive
same,outcome,[3],inactive
same,outcome,[4],inactive
same,outcome,[5],inactive
same,outcome,[6],inactive
same,SSMD,[7],3.98
same,cell count,[7],6960
same,plate-normalised HSF1 focus index,[7],1.24 (inactive)
O=C(OCC#CCSc1nnc(-c2cccc3ccccc23)o1)c1cc2ccccc2s1,outcome,[2],inactive
same,outcome,[3],inactive
same,outcome,[4],inactive
CCCCc1ccc(NS(=O)(=O)c2ccc(C)c(C(=O)N3CCN(c4cccc(C)c4C)CC3)c2)cc1,outcome,[2],inactive
same,outcome,[3],inactive
same,AC50,[4],23.5 µM (active)
Cc1csc(-c2nnc(Nc3ccc(Oc4ncccc4-c4ccnc(N)n4)cc3)c3ccccc23)c1,outcome,[2],inactive
same,outcome,[3],inactive
same,AC50,[8],0.00417 µM (active)
same,outcome,[4],inactive
same,outcome,[5],inactive
same,fold change,[9]; [29],1.11 (inactive)
same,fold change,[9]; [30],0.556
same,cell count,[9]; [31],3250
same,cell count,[9]; [32],2920
same,SSMD,[7],8.74
same,cell count,[7],7110
same,plate-normalised HSF1 focus index,[7],1.31 (inactive)
same,z-score,[10]; [33],-0.373 (inactive)
same,z-score,[10]; [34],1.23
same,viability,"[1]; at 0.000305 µM, OCI-C5x cells, with rucaparib 10 µM, 100% = cells with rucaparib alone",113% (inactive)
same,viability,"[1]; at 0.000305 µM, OCI-C5x cells, without rucaparib",116% (inactive)
same,viability,"[1]; at 0.000305 µM, OCI-P5x cells, with rucaparib 20 µM, 100% = cells with rucaparib alone",111% (inactive)
same,viability,"[1]; at 0.000305 µM, OCI-P5x cells, without rucaparib",94.9% (active)
same,viability,"[1]; at 0.00122 µM, OCI-C5x cells, with rucaparib 10 µM, 100% = cells with rucaparib alone",109% (inactive)
same,viability,"[1]; at 0.00122 µM, OCI-C5x cells, without rucaparib",107% (inactive)
same,viability,"[1]; at 0.00122 µM, OCI-P5x cells, with rucaparib 20 µM, 100% = cells with rucaparib alone",108% (inactive)
same,viability,"[1]; at 0.00122 µM, OCI-P5x cells, without rucaparib",98.2% (active)
same,viability,"[1]; at 0.00488 µM, OCI-C5x cells, with rucaparib 10 µM, 100% = cells with rucaparib alone",103% (inactive)
same,viability,"[1]; at 0.00488 µM, OCI-C5x cells, without rucaparib",92.7% (active)
same,viability,"[1]; at 0.00488 µM, OCI-P5x cells, with rucaparib 20 µM, 100% = cells with rucaparib alone",113% (inactive)
same,viability,"[1]; at 0.00488 µM, OCI-P5x cells, without rucaparib",93.3% (active)
same,viability,"[1]; at 0.0195 µM, OCI-C5x cells, with rucaparib 10 µM, 100% = cells with rucaparib alone",78.2% (active)
same,viability,"[1]; at 0.0195 µM, OCI-C5x cells, without rucaparib",88.5% (active)
same,viability,"[1]; at 0.0195 µM, OCI-P5x cells, with rucaparib 20 µM, 100% = cells with rucaparib alone",93% (active)
same,viability,[1]; [12],70.3% (active)
same,viability,[1]; [13],82.2% (active)
same,viability,[1]; [14],99.2% (active)
same,viability,[1]; [15],92.9% (active)
same,viability,[1]; [16],66.6% (active)
same,viability,[1]; [17],79.9% (active)
same,viability,[1]; [18],105% (inactive)
same,viability,[1]; [19],94.9% (active)
same,viability,[1]; [20],67.8% (active)
same,viability,[1]; [21],102% (inactive)
same,viability,[1]; [22],95.4% (active)
same,viability,[1]; [23],91% (active)
same,viability,[1]; [24],64.7% (active)
same,viability,[1]; [25],119% (inactive)
same,viability,[1]; [26],133% (inactive)
same,viability,[1]; [27],58.5% (active)
same,viability,[1]; [28],54.4% (active)
CN1CCc2c(n(Cc3ccc(C(=O)NO)cc3)c3ccccc23)C1,outcome,[2],inactive
same,AC50,[3],23.5 µM (active)
same,AC50,[8],18.6 µM (active)
CCN1CCN(C(=O)N[C@H](C(=O)N[C@@H]2C(=O)N3C(C(=O)O)=C(CSc4nnnn4C)CS[C@@H]23)c2ccc(O)cc2)C(=O)C1=O,outcome,[2],inactive
same,outcome,[3],inactive
same,outcome,[4],inactive
COc1cc2c(cc1OC)CN(CCc1ccc(NC(=O)c3cc(OC)c(OC)cc3NC(=O)c3cnc4ccccc4c3)cc1)CC2,AC50,[2],20.9 µM (active)
same,outcome,[3],inactive
same,outcome,[8],inactive
same,outcome,[5],inactive
same,outcome,[6],inactive
same,fold change,[9]; [29],0.948 (inactive)
same,fold change,[9]; [30],0.402
same,cell count,[9]; [31],8470
same,cell count,[9]; [32],8940
same,z-score,[10]; [33],-0.604 (inactive)
same,z-score,[10]; [34],0.309
O=C(O)CC/C=C\CC[C@@H]1[C@@H](N2CCCCC2)[C@@H](O)C[C@@H]1OCc1ccc(-c2ccccc2)cc1,outcome,[2],inactive
same,outcome,[3],inactive
same,outcome,[8],inactive
same,outcome,[4],inactive
same,outcome,[5],inactive
same,outcome,[6],inactive
O=C(NCc1ccccc1)[C@H](Cc1ccccc1)NC(=O)[C@H]1O[C@@H]1C(=O)NCCc1ccc(O)cc1,outcome,[2],inactive
same,outcome,[3],inactive
same,outcome,[8],inactive
same,outcome,[4],inactive
same,IC50,[6],18.6 µM (active)
COc1cc(N2CCN(C)CC2)ccc1Nc1nc(N)c(C(=O)c2c(Cl)cccc2Cl)s1,outcome,[2],inactive
same,outcome,[3],inactive
same,outcome,[4],inactive
O=c1c(-c2ccc(O)cc2)coc2cc(OC3O[C@H](CO)[C@@H](O)[C@H](O)[C@H]3O)cc(O)c12 (stereo partly drawn),AC50,[2],20.9 µM (active)
same,outcome,[3],inactive
same,outcome,[4],inactive
CN(C)/[N+]([O-])=N/Oc1cc(ON[N+](=O)N2CCN(C(=O)c3cc(Cc4n[nH]c(=O)c5ccccc45)ccc3F)CC2)c([N+](=O)[O-])cc1[N+](=O)[O-],AC50,[2],20.9 µM (active)
same,AC50,[3],13.2 µM (active)
same,outcome,[4],inactive
COc1cc(Oc2ccnc3cc(OC)c(OC)cc23)ccc1NC(=O)NC(C)c1nccs1 (stereo not drawn),outcome,[2],inactive
same,outcome,[3],inactive
same,outcome,[11],inactive
same,outcome,[4],inactive
same,outcome,[5],inactive
same,outcome,[6],inactive
same,SSMD,[7],1.89
same,cell count,[7],6450
same,plate-normalised HSF1 focus index,[7],1.1 (inactive)
COCCNCCCn1c(C(=O)CF)c(-c2ccc(C)cc2)c2c(N)ncnc21,outcome,[2],inactive
same,outcome,[3],inactive
same,outcome,[11],inactive
same,outcome,[5],inactive
same,outcome,[6],inactive
CCCCCN(CCC12CC3CC(CC(C3)C1)C2)C(=O)NCCCc1ccncc1,outcome,[2],inactive
same,outcome,[3],inactive
same,AC50,[8],20.9 µM (active)
same,AC50,[4],20.9 µM (active)
same,outcome,[6],inactive
